# Measured values published in ChEMBL document CHEMBL3988442, “University of Dundee, Small-Polar-MMV Screening Library” (2021).
# About 13,000 (27%) of roughly 48,000 compounds showed an effect of 50% or more. The list shows a part of the results.
# Tested on: Wolbachia pipientis
# Assay: Anti-Wolbachia Cell-Based Screen
# Assay type: functional
# Set-up: scale not given: in the data most compounds retested in dose-response had high values
# Conditions: 5 µM
row,Structure (SMILES),Percent Effect
1,Cc1noc(C2CCN(C(=O)c3ccc(N(C)C)nc3)CC2)n1,-12.04%
2,COCCN1CCC(CNC(=O)Nc2ccc(SC(F)(F)F)cc2)C1 (stereo not drawn),-1.712%
3,O=C(CCc1ccsc1)N1CCC(n2cc(CO)nn2)CC1,-0.2022%
4,CN(CCCN1CCOCC1)[C@@H]1c2ccccc2C2(CCNCC2)[C@H]1O,1.971%
5,Cc1nc(CN2CCCn3nc(CNC(=O)C4CCC4)cc3C2)co1,-9.719%
6,Fc1cccnc1Oc1cc(F)c(CN2CCCC2)c(F)c1,105.5%
7,O=C(Nc1ccc(-c2csnn2)cc1)N1CCCC1,-14.17%
8,COc1ccc(-n2cccn2)c(CN2CCOCC(CN(C)C)C2)c1 (stereo not drawn),-24.66%
9,Cc1ccc(-c2noc(CN3CCOC(CN(C)C)C3)n2)cc1F (stereo not drawn),-11.04%
10,CN(C)c1nc2c(c(NCc3nnc4n3CCCCC4)n1)CCNC2,114.9%
11,CCS(=O)(=O)N1CCc2nc(C3CCN(C(=O)C4CC4)C3)nc(O)c2C1 (stereo not drawn),88.69%
12,O=C(c1cccc2c1OCO2)N1CCCC1Cn1cccn1 (stereo not drawn),-0.6849%
13,COc1cccc(CN2CCc3nc(C(=O)NCC(C)C)sc3CC2)c1.O=C(O)C(F)(F)F,3.655%
14,Fc1ccc(OCC2CCCO2)c(NCc2cn3cccnc3n2)c1 (stereo not drawn),-2.31%
15,CN1CCC(N(CCc2ccccc2)Cc2noc(C3CC3)n2)CC1,8.424%
16,O=C(NS(=O)(=O)c1ccc(F)cc1)C1CCOc2ccccc21 (stereo not drawn),-10.91%
17,CC(NC(=O)COc1ccc(Cl)cc1Cl)c1nncn1C(C)C (stereo not drawn),0.4331%
18,O=C(CCc1ccc2c(c1)OCO2)N1CCCCC1Cn1cccn1 (stereo not drawn),137.4%
19,CC(=O)c1ccc(OCC(C)O)cc1O (stereo not drawn),100.7%
20,CSc1ccc(CN(CCO)Cc2nccn2C)cc1,-0.296%
21,O=C(c1csnn1)N1CCCC(n2cncn2)C1 (stereo not drawn),98.21%
22,O=c1ccc(-c2cccs2)nn1CN1CCCCCC1,6.119%
23,CCOCC1CCN(C(=O)Nc2ccc3c(c2)CCCN3C)C1 (stereo not drawn),-6.058%
24,O=C(N[C@@H]1CCNC[C@H]1O)c1ccc(F)c(Cl)c1,-18.82%
25,CCCOc1ccc2ccccc2c1CN1CC[C@@]2(O)CCNC[C@H]2C1,3.118%
26,CCn1ccnc1CN1CCCn2nc(CNC(=O)C3CCC3)cc2C1,17.11%
27,COC(=O)c1ccc(Cn2cccc(C(F)(F)F)c2=O)s1,-1.829%
28,O=C(O)C(F)(F)F.c1ccc(OCc2noc3c2CN(c2ncccn2)CC3)nc1,2.544%
